Results on seven compounds are retold here after PubChem BioAssay (NCATS).

Several values for one entry are separate records, joined by “and”; a condition that tells them apart may be missing. Equal values may be shown once. Records with an inconclusive call do not appear. Activity calls are given as the source filed them. Unless noted, calls come from the whole dose curve; as a rule, active = well fitted curve in the direction sought with a large enough effect; inconclusive = small, poorly fitted or top-dose-only effect, or another doubt; inactive = no such curve, though single readings can be large; an effect the other way counts as inactive or inconclusive.

Test [1] can be described thus: Cell Viability - Jurkat (AID 426;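 active = dose-dependent loss of cell ATP signal giving a full or clear fitted curve, ranked by lower potency value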;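 note: potency is the fitted concentration of half-maximal effect; cells exposed to compound for 40 hours at 37 °C before ATP read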). To be noted: qHTS. The method, boiled down:
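Cells of the human T-cell leukemia line Jurkat (E6-1) are seeded at 5000 per well, treated with compound across a concentration range for 40 hours at 37 °C, then lysed with CellTiter-Glo; luminescence reports ATP.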
In general terms: In qHTS, concentration-response curves come from the screen itself.

The nature of test [2]: Cell Viability - Hek293 (AID 427;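 active = compounds whose dose-response curve shows a full or clear partial loss of cell viability, called from curve shape rather than a numeric limit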;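 note: potency is the fitted concentration of half-maximal effect; cells exposed to compound for 40 hours at 37 °C before reading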). To be noted: qHTS. The method, boiled down:
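AC50 values derive from Hill-modelled concentration-response of ATP-based luminescence, normalized between DMSO-only and 100 uM tamoxifen controls. Cells were exposed in complete culture medium for 40 hr at 37 °C before detection.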

In test [3] the target is Mitogen-activated protein kinase 10 (Mus musculus) (UniProt Q61831). Kind of test: JNK3 AlphaScreen Assay (AID 530; active = well fitted curve in either direction with a large enough effect, not every such curve was filed as active;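 note: kinase came from lysate of stimulated human HepG2 cells; signal reports phosphorylation of biotinylated GST-cJun 1-79 at Ser73 with 10 µM ATP; % is set by controls: 0 for no effect and ±100 for the full control effect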). The method in brief:
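qHTS titrations with 15 min compound pre-incubation before adding ATP (10 uM final). Read-out: AlphaScreen of Ser73-phosphorylated biotin-GST-cJun using HepG2 lysate JNK3 activated by IL-1β and TNFα.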
Background: In Alpha technology, singlet oxygen from a donor bead excites a nearby acceptor bead.

Test [4] is described as follows: Cell Viability - NIH 3T3 (AID 541).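 Note: plate controls were DMSO alone for no effect and tamoxifen positive control for full effect; nearly all actives have a fitted effect of over 25% in size.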 To be noted: NIH 3T3 cell viability, qHTS; activity change, negative = cytotoxicity: at 92.2 µM (top of the series). The method, boiled down:
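Cells seeded at 1000/well, rested 5 hr at 37 °C, then dosed and incubated 40 hr at 37 °C. CellTiter-Glo added, 20 min room temperature, luminescence read. AC50 by Hill fit.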

Test [5] can be described thus: Cell Viability - H-4-II-E (AID 543). Note: % is set by controls: 0 for no effect and ±100 for the full control effect; nearly all actives have a fitted effect of over 35% in size. The method in brief: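 Cells seeded at 1500 per well and rested 5 hr; compounds added; 40 hr incubation at 37 °C; CellTiter-Glo added, 20 min at room temperature; luminescence read. Hill-equation fits gave AC50.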
Test [6] in a line: Cellular Toxicity (caspase-3) NIH 3T3 (AID 666).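 Note: caspase signal read after 16 h compound exposure; 0% = DMSO basal and 100% = 100 µM tamoxifen stimulation.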 The method, boiled down:
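Cells were plated at 1000 per well and incubated 5 hr at 37°C, then compound was added for 16 hr. Caspase-Glo 3/7 reagent followed for 20 min at room temperature before luminescence was read.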

A short description of test [7]: Cell Viability - LYMP2-019 (AID 973).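 Note: 0% = DMSO alone and full effect = 92 µM tetraoctylammonium bromide; nearly all actives have a fitted effect of over 55% in size.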 The method in brief: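 Cytotoxicity is scored as a concentration-dependent drop in cellular ATP after cells (2500/well) receive compound for 24 hr at 37 C. Tetraoctylammonium bromide serves as positive control.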
The nature of test [8]: Cell Viability - LYMP2-021 (AID 974).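 Note: compound exposure lasts 24 hours at 37 °C; % is set by controls: 0 for no effect and ±100 for the full control effect; nearly all actives have a fitted effect of over 55% in size.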 The method, boiled down:
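Loss of cellular ATP, measured with a luciferase-based CellTiter-Glo readout, serves as the toxicity signal in human lymphoblastoid cells treated for 24 hours at 37 C. Potency is reported as AC50 from a standard Hill model.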

A short description of test [9]: Cell Viability - LYMP2-023 (AID 975).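 Note: cellular ATP measured by luciferase luminescence as viability proxy; plate controls were DMSO only for no effect and 92 µM tetraoctylammonium bromide control for full effect; nearly all actives have a fitted effect of over 55% in size.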 The method in brief: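 Steps: seed 2500 human lymphoblastoid cells per well, incubate 5 hr at 37 C, add compound for 24 hr at 37 C, add CellTiter-Glo, hold 30 min at room temperature, read luminescence. AC50 derived by Hill modelling.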
Test [10] in a line: Cell Viability - LYMP2-002 (AID 977).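 Note: compound exposure lasted 24 h at 37 °C; plate controls were DMSO only for no effect and 92 µM tetraoctylammonium bromide for full effect.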 The method, boiled down: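 Human lymphoblastoid cells (2500/well) in complete medium were preincubated 5 hr at 37 C, then exposed to compounds for 24 hr at 37 C. Intracellular ATP was read by CellTiter-Glo luminescence; AC50 came from Hill-equation concentration-response fits.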
Test [11] is described as follows: Cell Viability - LYMP2-007 (AID 979).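 Note: cells exposed to compound for 24 h before reading; 0% = DMSO only and the negative end = 92 µM tetraoctylammonium bromide; nearly all actives have a fitted effect of over 60% in size.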 The method in brief: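 Cells are seeded at 2500 per well and rested 5 hr. Compounds are then added over a concentration series for 24 hr at 37 C. CellTiter-Glo is added for 30 min at room temperature before luminescence reading.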
A short description of test [12]: Cell Viability - LYMP2-014 (AID 983).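 Note: plate controls were DMSO only for no effect and 92 µM tetraoctylammonium bromide for full effect; nearly all actives have a fitted effect of over 50% in size.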 The method, boiled down:
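Cells are plated at 2500/well and left 5 hr at 37 C. Compounds are added across a concentration range and incubated 24 hr at 37 C in complete medium. CellTiter-Glo is added, and luminescence is read after 30 min at room temperature.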

The nature of test [13]: Cell Viability - LYMP2-018 (AID 985).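 Note: compound exposure lasted 24 hr at 37 °C; plate controls were DMSO only for no effect and tetraoctylammonium bromide at 92 µM for full effect; nearly all actives have a fitted effect of over 50% in size.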 The method in brief: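 Seed 2500 lymphoblastoid cells per well, incubate 5 hr at 37 C, add compound and incubate 24 hr at 37 C, add CellTiter-Glo, wait 30 min at room temperature, then read luminescence.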
The nature of test [14]: Cell Viability - LYMP2-020 (AID 986).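 Note: plate controls were DMSO only for no effect and tetraoctylammonium bromide at 92 µM for full effect; nearly all actives have a fitted effect of over 55% in size.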 The method, boiled down: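 Seed 2500 cells per well and incubate 5 hr at 37 C. Add compounds at a concentration series and incubate 24 hr at 37 C. Add CellTiter-Glo, wait 30 min at RT, read luminescence, and fit a Hill curve for AC50.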
The nature of test [15]: Cell Viability - LYMP2-022 (AID 987). The method, boiled down:
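Cells were seeded at 2500 per well, rested 5 hr at 37 C, and treated with titrated compounds for 24 hr at 37 C. Cellular ATP was then quantified by luciferase luminescence, and AC50 values were derived from Hill-modelled concentration-response curves.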

A short description of test [16]: Cell Viability - LYMP2-026 (AID 989). Note: % is set by controls: 0 for no effect and ±100 for the full control effect; nearly all actives have a fitted effect of over 50% in size. The method in brief: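 Cells are seeded at 2500 per well and held 5 hr at 37 C. Compounds are added in concentration series for 24 hr, then CellTiter-Glo reagent is applied and luminescence read.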
Test [17] in a line: qHTS assay for small molecule agonists of retinoid X receptor alpha signaling (AID 588544). The settings on record: HEK293T RXRa-UAS-bla, beta-lactamase reporter, 18 h; 530 nm emission.
A short description of test [18]: qHTS assay for small molecule antagonists of retinoid X receptor alpha signaling (AID 588546).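 Note: cells stimulated with 9-cis-retinoic acid as agonist; % is set by controls: 0 for no effect and ±100 for the full control effect.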 The settings on record: HEK293T RXRa-UAS-bla, beta-lactamase ratio, antagonist mode; measured here: W530 green channel, cytotoxicity proxy. The method, boiled down:
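Beta-lactamase reporter inhibition, read as CCF4 fluorescence ratio (ex 405, em 460/530 nm) after 2 h at RT. HEK293T UAS-bla cells, 2500/well, were stimulated with 9-cis-RA at 500 or 100 nM final alongside test compound for 18 h at 37 C.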

Test [19] addresses Voltage-gated inwardly rectifying potassium channel KCNH2 (Homo sapiens) (UniProt Q12809). Kind of test: qHTS Assay for Small Molecule Inhibitors of the Human hERG Channel Activity (AID 588834).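 Note: U2OS cells transduced with hERG by BacMam; top concentration of the series differs between compounds; % is set by controls: 0 for no effect and ±100 for the full control effect; lower thallium flux fluorescence means stronger hERG block; nearly all actives have a fitted effect of over 50% in size.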 The method in brief: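 Cells were infected with hERG-BacMam virus for 4 hrs at room temperature, grown overnight, then seeded at 2000/well. After dye loading and roughly 10 min compound treatment, thallium influx was triggered and fluorescence recorded.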

Test [20] can be described thus: Cell Viability - LYMP2-004 (AID 966).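 Note: plate controls were DMSO only for no effect and tetraoctylammonium bromide control for full effect; nearly all actives have a fitted effect of over 65% in size.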 The method in brief: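 qHTS cytotoxicity: human lymphoblastoid line, 24 hr compound treatment, 37 C, complete medium. Viability read as cellular ATP via luciferase luminescence; tetraoctylammonium bromide served as positive control.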

Voltage-gated inwardly rectifying potassium channel KCNH2 (Homo sapiens), sequence (Q12809 whole entry, looked up): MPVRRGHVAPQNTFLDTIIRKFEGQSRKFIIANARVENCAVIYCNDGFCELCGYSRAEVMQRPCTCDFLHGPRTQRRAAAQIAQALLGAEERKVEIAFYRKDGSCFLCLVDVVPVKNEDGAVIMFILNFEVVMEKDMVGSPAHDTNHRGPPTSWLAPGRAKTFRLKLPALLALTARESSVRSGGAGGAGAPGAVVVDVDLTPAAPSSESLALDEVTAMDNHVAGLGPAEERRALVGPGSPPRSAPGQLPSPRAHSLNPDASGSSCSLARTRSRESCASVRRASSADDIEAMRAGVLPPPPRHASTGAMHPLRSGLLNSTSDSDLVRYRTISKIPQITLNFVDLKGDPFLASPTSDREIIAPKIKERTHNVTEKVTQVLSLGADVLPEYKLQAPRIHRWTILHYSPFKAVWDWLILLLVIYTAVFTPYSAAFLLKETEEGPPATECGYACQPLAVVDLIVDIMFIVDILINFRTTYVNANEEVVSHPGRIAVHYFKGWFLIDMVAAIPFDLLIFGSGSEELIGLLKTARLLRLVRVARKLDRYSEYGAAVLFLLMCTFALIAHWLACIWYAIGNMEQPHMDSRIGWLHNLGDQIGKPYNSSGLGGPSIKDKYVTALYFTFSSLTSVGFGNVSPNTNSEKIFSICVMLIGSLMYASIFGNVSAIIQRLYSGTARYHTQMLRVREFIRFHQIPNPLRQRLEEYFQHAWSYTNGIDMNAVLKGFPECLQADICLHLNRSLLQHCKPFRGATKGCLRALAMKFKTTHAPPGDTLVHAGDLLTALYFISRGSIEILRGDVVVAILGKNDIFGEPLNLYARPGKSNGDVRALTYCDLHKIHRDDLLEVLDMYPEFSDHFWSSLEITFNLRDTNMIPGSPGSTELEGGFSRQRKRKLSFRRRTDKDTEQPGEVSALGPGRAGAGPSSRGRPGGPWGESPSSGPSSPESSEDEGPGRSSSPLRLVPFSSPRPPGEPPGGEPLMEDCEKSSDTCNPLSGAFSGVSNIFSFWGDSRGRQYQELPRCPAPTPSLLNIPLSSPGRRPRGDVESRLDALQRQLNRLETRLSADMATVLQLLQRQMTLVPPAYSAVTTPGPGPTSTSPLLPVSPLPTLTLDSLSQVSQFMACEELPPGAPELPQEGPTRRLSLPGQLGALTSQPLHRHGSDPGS

Consider `C[N+](C)(C)Cc1ccccc1`, for which the Potency in test [1] and in test [2] was > 92 µM (inactive) throughout. Besides, the outcome in test [3] and in test [6] was inactive. Further, the activity change, negative = cytotoxicity in [4] was -12.6% (inactive). Besides, the Potency entry in test [5], in [7], in [8], in test [9], in test [10] and in [11] was “inactive” throughout. Moreover, the Potency result in test [12], in [13], in test [14], in [15], in [16] and in test [19] was “inactive” in each case. Further, the max response in [17] was 3.34% and -11.4%; in [18], 0.533% and -1.08%.

Take `c1ccc(OP(Oc2ccccc2)Oc2ccccc2)cc1`: the Potency in test [1] and in test [2] was > 92 µM (inactive) each time. Also, the result in test [3] and in test [6] was inactive. Further, the activity change, negative = cytotoxicity in test [4] is 7% (inactive). Also, the Potency result in [5], in test [20], in test [7], in test [8], in test [9] and in test [10] was “inactive” throughout. Further, the Potency result in test [11], in test [12], in test [13], in test [14], in test [15] and in test [16] was “inactive” each time. Besides, the Potency result in test [19] is “inactive”. The max response in test [17] was 3.52% and -16.1%; in [18], -3.76% and -10.6%.

For `CC(O)CCl` (stereo not given), the Potency in [1] and in test [2] was > 92 µM (inactive) in each case. The outcome in test [3] and in test [6] was inactive. The activity change, negative = cytotoxicity in test [4] is 4.45% (inactive). Moreover, the Potency result in test [5], in test [20], in test [7], in [8], in test [9] and in [10] was “inactive” throughout. In addition, the Potency result in test [11], in test [12], in [13], in test [14], in test [15] and in test [16] was “inactive” each time. Besides, the Potency result in test [19] was “inactive”. Also, the max response in test [17] was -11.9% and -9.91%; in [18] it was -12.9% and -6.32%.

Turning to `Brc1ccc(Oc2cc(Br)c(Br)cc2Br)c(Br)c1`, the activity change, negative = cytotoxicity in [4] was -13.1% (inactive) and -22.5% (inactive). Moreover, the Potency result in test [5], in [20], in [7], in [8], in [9] and in test [10] was “inactive” each time. For the same compound, the Potency result in test [11], in [12], in test [13], in test [14], in [15] and in [16] was “inactive” each time. In test [19], the Potency result was “inactive”. For the same compound, the call in test [6] was inactive. The max response in [18] was 10.6% and 6.53%.

Regarding `c1ccc2c(c1)CCCC2`, the Potency in test [1] and in test [2] was > 92 µM (inactive) in each case. Also, the compound was classed as inactive in test [3] and in [6]. Also, the activity change, negative = cytotoxicity in [4] is 9.7% (inactive). In addition, the Potency entry in [5], in [20], in test [7], in test [8], in test [9] and in test [10] was “inactive” in each case. In addition, the Potency entry in test [11], in [12], in [13], in [14], in test [15] and in [16] was “inactive” throughout. The Potency result in [19] was “inactive”. Besides, the max response in test [17] was -21.1%; in test [18], -8.06%.

Regarding `C=CC1CC=CCC1` (stereo not given), the Potency in test [1] and in test [2] was > 92 µM (inactive) throughout. In addition, the compound was called inactive in test [3] and in test [6]. For the same compound, the activity change, negative = cytotoxicity in test [4] was 4.42% (inactive). Also, the Potency result in test [5], in [20], in [7], in [8], in [9] and in test [10] was “inactive” each time. For the same compound, the Potency result in test [11], in test [12], in [13], in [14], in [15] and in test [16] was “inactive” in each case. Besides, in test [19], the Potency result is “inactive”. For the same compound, the max response was 0.848% and 1.74% in test [17]; -1.79% and -13.7% in test [18].

As for `Cc1cccc(C#N)c1`, the Potency in [1] and in test [2] was > 92 µM (inactive) each time. Moreover, the compound was classed as inactive in test [3] and in [6]. Further, in test [4], the activity change, negative = cytotoxicity is -15.8% (inactive). Also, the Potency result in test [5], in test [20], in test [7], in test [8], in [9] and in [10] was “inactive” throughout. Moreover, the Potency entry in [11], in [12], in test [13], in test [14], in test [15] and in test [16] was “inactive” each time. Moreover, in test [19], the Potency result is “inactive”. Further, the max response in test [17] was -7.67%; in test [18], 3.52%.
